Molecules are shown by their SMILES.

In test [1] the test system is Human papillomavirus type 1a protein E7 (residues 44-93). The test can be described thus: small molecules binding HPV E7 44-93 – biochemical, small-molecule microarray, residues 44-93, 635 nm fluorescence, primary screen (AID 1108).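 Also: E7 fragment applied at 1 µg/mL in TBST for 1 h at 4 C; score combines spot fluorescence with its signal to noise ratio.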 Particulars: fluorescence 635 nm, higher = more signal.
Test [2] can be described thus: hepatitis C replication reporter changes, two-sided – Huh7 cells, luciferase reporter, HCV replication inhibitor project, primary screen (AID 1109).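 Also: huh7 hepatoma cells harbouring a luciferase neomycin HCV replicon reporter; luciferase luminescence as measure of HCV replicon replication; test concentration not given here.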 Particulars: Huh7 HCV replicon luciferase reporter, 48 h; higher = more signal.
The target in test [3] is Left-right determination factor 2 (Homo sapiens) (UniProt O00292). The test can be described thus: small molecules binding LEFTY2 protein – biochemical, small-molecule microarray, 635 nm fluorescence scan, primary screen (AID 1110). The note with it: higher = more signal.
Chain of Left-right determination factor 2 (Homo sapiens) (O00292 whole entry, looked up): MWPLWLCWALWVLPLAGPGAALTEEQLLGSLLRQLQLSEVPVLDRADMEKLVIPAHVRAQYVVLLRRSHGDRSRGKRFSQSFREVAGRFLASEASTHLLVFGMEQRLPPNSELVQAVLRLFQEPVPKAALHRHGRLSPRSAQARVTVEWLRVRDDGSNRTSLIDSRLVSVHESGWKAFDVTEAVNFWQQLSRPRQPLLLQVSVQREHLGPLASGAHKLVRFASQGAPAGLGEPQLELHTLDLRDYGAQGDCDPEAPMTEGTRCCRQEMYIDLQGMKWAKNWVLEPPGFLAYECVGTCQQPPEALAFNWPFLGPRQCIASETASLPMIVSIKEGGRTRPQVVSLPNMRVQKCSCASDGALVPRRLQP
Test [4] has as its target Calmodulin-1 (Homo sapiens) (UniProt P0DP23). The test is described as follows: small molecules binding calmodulin-1 with EGTA – biochemical, small-molecule microarray, Cy5-labelled CALM1, profiling panel (AID 1111).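 Also: labelled calmodulin applied in Tris saline Tween buffer holding calcium plus EGTA and DTT.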 The note with it: Cy5-CALM1 binding fluorescence, higher = more signal.
Test [5] shares this target. The test is described as follows: small molecules binding Ca-loaded calmodulin-1 – biochemical, small-molecule microarray, Cy5-labelled CALM1, plus calcium, artefact control for SMM control-protein annotation, profiling panel (AID 1112).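 Also: score merges spot fluorescence with signal to noise from triplicate slides.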 The note with it: Cy5-CALM1 binding fluorescence, higher = more signal.
Test [6] is described as follows: probe aWnt5a binding to arrayed compounds – biochemical, biotinylated probe, 635/667 nm fluorescence, primary screen (AID 1113).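 Also: score merges 667 nm fluorescence intensity with signal-to-noise per printed feature.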 The note with it: small-molecule microarray, higher = more signal.
Test [7] is described as follows: probe aShh binding to arrayed compounds – biochemical, biotinylated probe, 635/667 nm fluorescence, primary screen (AID 1114).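 Also: probe is biotin-labelled aShh protein from a stem cell growth factor screen; measures binding of labelled protein to compounds printed on the slide; score merges feature fluorescence at 667 nm with signal-to-noise.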 The note with it: small-molecule microarray, higher = more signal.
The nature of test [8]: probe aNog binding to arrayed compounds – biochemical, biotinylated probe, 635/667 nm fluorescence, primary screen (AID 1115).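 Also: probe is biotinylated aNog protein used at 0.15 µg/mL for 1 h at 4 C; z-score combines 667 nm fluorescence of each spot with its signal to noise.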 Particulars: small-molecule microarray, higher = more signal.
Test [9] deals with Torsin-1A-interacting protein 1 (Homo sapiens) (UniProt Q5JTV8). The test is described as follows: compound microarray binding of lysate hLAP1 – cell lysate, small-molecule microarray, COS7 lysate, 635/667 nm fluorescence, primary screen (AID 1116). Particulars: 635 nm fluorescence, higher = more signal.
Chain of Torsin-1A-interacting protein 1 (Homo sapiens) (Q5JTV8 whole entry, looked up): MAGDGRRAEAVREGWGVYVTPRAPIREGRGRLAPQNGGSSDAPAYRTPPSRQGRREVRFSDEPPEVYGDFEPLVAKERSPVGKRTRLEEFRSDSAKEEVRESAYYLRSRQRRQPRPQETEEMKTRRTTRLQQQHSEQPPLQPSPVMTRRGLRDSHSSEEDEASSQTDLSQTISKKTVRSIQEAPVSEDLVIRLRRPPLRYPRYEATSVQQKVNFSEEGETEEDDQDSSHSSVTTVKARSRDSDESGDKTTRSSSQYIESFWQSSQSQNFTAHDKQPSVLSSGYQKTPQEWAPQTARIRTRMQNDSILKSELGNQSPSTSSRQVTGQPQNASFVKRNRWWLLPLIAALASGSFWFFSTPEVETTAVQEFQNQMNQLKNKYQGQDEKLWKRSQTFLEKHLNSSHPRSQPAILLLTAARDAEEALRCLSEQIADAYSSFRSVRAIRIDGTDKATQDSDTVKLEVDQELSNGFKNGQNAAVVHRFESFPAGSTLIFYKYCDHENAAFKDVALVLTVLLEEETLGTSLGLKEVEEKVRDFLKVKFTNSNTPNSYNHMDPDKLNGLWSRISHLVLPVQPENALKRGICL
Test [10] has as its target Alpha-bungarotoxin (Bungarus multicinctus) (UniProt P60615). The test is described as follows: compounds binding labelled alpha-BTX control protein – biochemical, small-molecule microarray, Alexa647 label, 635/667 nm fluorescence, artefact control for SMM control protein annotation, profiling panel (AID 1117). The note with it: alpha-BTX-A647 binding fluorescence, higher = more signal.

Chain of Alpha-bungarotoxin (Bungarus multicinctus) (P60615 whole entry, looked up): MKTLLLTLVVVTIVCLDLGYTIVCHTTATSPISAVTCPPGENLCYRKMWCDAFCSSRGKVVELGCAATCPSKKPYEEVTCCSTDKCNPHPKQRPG

Consider `COCCOC(=O)N1C(=O)[C@@]2(c3cc(C#CCC(C(=O)OC)C(=O)OC)ccc31)[C@H](c1ccc(O)cc1)N1[C@H](c3ccccc3)[C@H](c3ccccc3)OC(=O)[C@H]1[C@@H]2C(=O)N1CCc2cc(OC)c(OC)cc2C1`, for which the composite z-score in test [1] is 0.438; in test [3], 1.04; in [4], 0.505; in test [5], 0.781; in [6], 0.0215; in test [7] it was 0.0898. The figures for the composite z-score in test [8], in test [9] and in [10] were -0.366, 1.54 and 1.36, respectively. Moreover, the z-score in test [2] is -0.284.

As to `C=C(CCCC)/C(=C/C[C@@H](OC(C)=O)c1ccc(OCCO)cc1)c1cc(C(=O)OC)ccc1OC`, the composite z-score in test [1] was 0.722; in test [3] it was -0.103; in test [4], -0.108; in test [5] it was -0.95; in test [6] it was -0.124; in test [7] it was -0.0769. Besides, the composite z-score was 0.408 in [8], 1.17 in test [9] and 0.722 in test [10]. In addition, in [2], the z-score is -2.31.

Regarding `COc1cccc(C)c1NC(=O)O[C@H]1[C@H](OC(=O)Nc2ccc3c(c2)OCO3)[C@H](OC(=O)Nc2ccc3c(c2)OCO3)[C@@H](OC)O[C@@H]1CO`, the composite z-score in test [1] was 1.47; in test [3], 0.262; in [4] it was 1.6; in test [5], -0.406; in [6], 0.122; in test [7], 0.715. The composite z-score came out at 0.351 in test [8], 0.305 in test [9] and 1.57 in [10]. Besides, the z-score in test [2] was -0.466.

For `COCCCNC(=O)[C@]1(Cc2ccccc2CN=[N+]=[N-])N=C(c2ccc(OCCCO)cc2)O[C@@H]1c1ccccc1N=[N+]=[N-]`, the composite z-score in test [1] is 0.693; in test [3], -0.581; in [4], 1.27; in test [5], 1.18; in test [6], 0.133; in test [7], 1.16. Moreover, the composite z-score in test [8] was 0.467; in test [9], 0.939; in [10] it was 2.35. The molecule further registered a z-score in [2] of -2.06.

As for `COCCOC(=O)N1C(=O)[C@@]2(c3cc(C#CCNC(N)=O)ccc31)[C@H](C(=O)Nc1nc3ccccc3s1)[C@H]1C(=O)O[C@H](c3ccccc3)[C@H](c3ccccc3)N1[C@@H]2c1ccc(O)cc1`, the composite z-score was 1.2 in test [1]; 0.23 in test [3]; 0.68 in test [4]; 0.575 in [5]; -0.124 in test [6]; 0.0483 in [7]. The composite z-score in test [8] was -0.314; in [9] it was 0.618; in test [10] it was 1.6. Moreover, in test [2], the z-score was -1.21.

Consider `CC(C)c1ccc(NN2C(C(O)C(C)c3ccccc3)C=CC3C(=O)N(c4ccccc4)C(=O)C32)cc1` (stereo not given), for which the composite z-score in test [1] is -0.377; in [3] it was 0.162; in test [4], 2.61; in [5], 1.35; in test [6], 0.474; in test [7], 0.252. In addition, the composite z-score in [8] is 2.01; in test [9], 2.3; in test [10], 2.13. Also, in test [2], the z-score came to 1.63.

With `COC(=O)[C@@]1(Cc2ccc(F)cc2)[C@H]2c3cc(C(=O)N4CCCC4)n(CCc4c[nH]c5cc(F)ccc45)c3C[C@H]2CN1C(=O)c1ccccc1`, the composite z-score in test [1] was determined as 1.41; in test [3] it was 0.119; in [4] it was 1.91; in [5] it was 1.2; in [6] it was 0.562; in test [7] it was 0.472. In addition, the composite z-score was -0.615 in [8], -0.291 in [9] and 0.841 in test [10]. This molecule also yielded a z-score in [2] of -1.62.

With `COc1ccc([Si](C)(C)[C@H]2[C@H](CC(=O)N(CCO)Cc3ccccc3)O[C@@]3(C(=O)N(c4ccccc4)c4ccccc43)[C@@H]2C)cc1`, the composite z-score in [1] was 1.32; in test [3], 0.753; in [4], 0.503; in [5], -0.0244; in [6], -0.104; in test [7] it was 0.0022. Moreover, the results for the composite z-score in test [8], in test [9] and in test [10] were -0.519, 0.105 and 1.17, respectively. In test [2], the z-score was -5.19.

As to `COC(=O)[C@@]1(Cc2ccc(F)cc2)[C@H]2c3cc(C(=O)N(C)C)n(Cc4cccc5ccccc45)c3C[C@H]2CN1C(=O)c1ccccc1`, the composite z-score in [1] is 1.12; in test [3], -0.856; in [4] it was 0.0818; in [5] it was 0.189; in test [6], 0.492; in test [7] it was 1.76. The composite z-score in [8] was 1.53; in [9], 1.17; in [10] it was -0.145. Besides, the z-score in test [2] is -1.57.

As to `COCCOC(=O)N1C(=O)[C@@]2(c3ccccc31)[C@H](C(=O)Nc1nc3ccccc3s1)[C@H]1C(=O)O[C@H](c3ccccc3)[C@H](c3ccccc3)N1[C@@H]2c1ccccc1OCCO`, the composite z-score was 1.41 in [1]; 0.146 in [3]; 1.51 in [4]; 0.476 in test [5]; -0.0685 in [6]; -0.225 in test [7]. For the same molecule, the values for the composite z-score in test [8], in [9] and in test [10] were 0.36, 0.429 and 1.72, respectively. In addition, the z-score in test [2] was -1.83.

`COC(=O)[C@H]1N=C(c2ccc(OCCCO)cc2)O[C@H]1c1ccccc1N=[N+]=[N-]`: the composite z-score was 1.05 in test [1]; -0.223 in [3]; 0.203 in [4]; 0.28 in test [5]; 0.16 in test [6]; 0.468 in test [7]. Further, the composite z-score was 1.29 in test [8], 0.451 in test [9] and 1.08 in test [10]. Besides, the z-score in [2] was -1.78.

The values above are taken from PubChem BioAssay.
